# PMP22 txn prim – modulators of PMP22 gene transcription in S16 Schwann cells | S16 Pmp22-F2sN Schwann cells, FLuc/NLuc coincidence luminescence, 24 h | 43,000 compounds, 2% hits | Potency, µM (highest dose often 57.5 µM), for the others: at the top dose activity change, negative = inhibition, hits mostly inhibitors; active means clear falling dose curves in both reporters; inconclusive means both reporters move, but less clearly or upward; inactive means either reporter flat; the % is the NLuc reporter signal
#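 Transcriptional readout in edited S16(c9) cells: two luciferases reported from the Pmp22 locus, measured in turn after 24 h compound incubation.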
# pS6 MEF inh – inhibitors of mTORC1 signaling in Tsc2-/- p53-/- MEF cells. Tsc2-/- p53-/- MEF, phospho-rpS6 immunofluorescence/PI, 24 h. Potency, µM (doses to about 38.3 µM), for the others: top-dose activity change, negative = inhibition, hits mostly inhibitors. 44,000 compounds, 0.78% hits;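 further: plate controls were DMSO for no effect and rapamycin for full effect; nearly all actives have a fitted effect of over 50% in size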
#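 Read-out: phospho-S6 Alexa-488 intensity over PI intensity per well, scored as % active cells using thresholds from rapamycin (7.5 nM) and DMSO controls. Tsc2-/-, p53-/- MEFs exposed to compound for 24 h; PI cell count recorded as viability.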
# OvCa metastasis – ovarian cancer metastasis inhibition, 3D TME model; SKOV3ip1-GFP adhesion/invasion on 3D omental model, fluorescence; Potency, µM (series often up to 45.8 µM), inactives show at the top dose activity change, negative = inhibition, usual class: inhibitors; 46,000 compounds, 0.1% hits; AID 1963576;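 further: plate controls were DMSO wells for no effect and tomatine positive control wells for full effect; nearly all actives have a fitted effect of over 65% in size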
#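 Primary human omental fibroblast/mesothelial 3D culture pre-formed 48 h. SKOV3ip1-GFP cells added with compounds (0.36-46 umol/L), incubated 2 h RT/16 h 37 C, fixed; GFP cells quantified at 488/509 nm.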
# p53null 32C kill – kills p53 null cells at the permissive temperature. H1299-neo p53 null cells, ATP luminescence, 24 h, 32C. Potency, µM (series often up to 46.1 µM), for inactives: at the top dose activity change, negative = cytotoxicity, usual class: cytotoxic. AID 903. 55,000 compounds, 0.62% hits;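 further: 0% = DMSO only and -100% = full killing by 100 µM tamoxifen; nearly all actives have a fitted effect of over 55% in size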
#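 H1299-neo (p53-null) cells, 600/well, were pre-incubated overnight at 37C, then exposed to compounds at up to 46 uM for 24 hr at 32C. Viability was measured as ATP content by luminescence, and AC50 values came from Hill fits.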
# S16 F2sN tox – S16 Schwann cell cytotoxicity; S16 Pmp22-F2sN Schwann cells (luciferase reporters placed in the Pmp22 gene) viability, CellTiter-Glo, 24 h; AID 1508642; Potency, µM (highest dose often 57.5 µM), inactives show at the highest dose activity change, negative = cytotoxicity, usual class: cytotoxic; 43,000 compounds, 0.48% hits; further: nearly all actives have a fitted effect of over 65% in size
#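 Seed 500-1,000 S16 Pmp22-F2sN cells per well in phenol-red-free DMEM with 10% heat-inactivated FBS; pin-add 23 nL compound; incubate 24 h at 37C; add CellTiter-Glo, wait 15 min protected from light; read luminescence.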
# p53null 39C kill – selectivity test: cytotoxicity in p53 null cells, nonpermissive temperature; H1299 p53-null (neo) cells, 39C, ATPlite viability, 24 h; Potency, µM (top dose mostly 46.1 µM), inactives show at the highest dose activity, negative = cell killing, most hits filed as cytotoxic; 55,000 compounds, 0.97% hits; AID 904;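 further: 0% = DMSO only and -100% = full killing by 100 µM tamoxifen; nearly all actives have a fitted effect of over 50% in size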
#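 H1299 lung cancer cells, p53-null (H1299-neo) or expressing p53 A138V (H1299-p53A138V), were plated overnight at 37C, then exposed to compounds at up to 46 uM for 24 hr at 39C. Viability was read by ATP-based luminescence.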
# Numbers without * were called inactive; i = inactive; ? = inconclusive; / = no result shown. An excerpt weighted towards active compounds, which were near 3.1% of everything screened. Unless noted, the call rests on the fitted dose curve; in most records, active means well fitted curve in the direction sought with a large enough effect; inconclusive means small, poorly fitted or top-dose-only effect, or another doubt; inactive means no such curve, though single readings can be large; an effect the other way counts as inactive or inconclusive. Unless noted, on the % scale 0 is the no-effect control and ±100 the full control effect; potency means the concentration at half of the fitted maximal effect.
SMILES,PMP22 txn prim,pS6 MEF inh,OvCa metastasis,p53null 32C kill,S16 F2sN tox,p53null 39C kill
Cc1cc(C)cc(C(=O)Nc2nnc3n2CCS3)c1,?,-0.4%,-14.5%,-9.2%,-24.6%,17.9%
COc1ccc(C(=O)Nc2noc3ccccc23)cc1,10.4%,3.4%,-1.7%,3.16µM*,11.2%,6.31µM*
COc1cccc(C2=CC(c3ccccc3F)n3ncc(C(=O)Nc4ccc(C)cc4)c3N2)c1 (stereo unspecified),?,-16.3%,1.6%,41.4%,?,20.8%
Cc1cccc(N2CCN(c3ncnc4c3nc3n4CCCCC3)CC2C)c1 (stereo unspecified),4.39µM*,9.27µM*,?,-3.3%,8.91µM*,?
COc1ccc(Cl)cc1NC(=O)c1c(NCc2cccnc2)sc2c1CCC(C)C2 (stereo unspecified),?,5.85µM*,-15.8%,?,?,4.6%
CCC(=O)NC(c1ccccc1OC)c1ccc2cccnc2c1O (stereo unspecified),/,/,/,2.1%,/,?
N#CC(=C1Nc2ccccc2S1)c1ccnc(OCc2ccc(CN3CCOCC3)cc2)n1,/,/,-4.7%,/,/,/
Cn1c(=O)oc2cc(S(=O)(=O)N3CCC(C(=O)N4CCN(c5ccc(Cl)cc5)CC4)CC3)ccc21,13.4µM*,-3.5%,14.8%,3.2%,?,9.5%
CC(C)c1ccc(-c2noc(SCC(=O)N3CCCCC3)n2)cc1,?,3.2%,2.2%,12.6µM*,-6.4%,?
N[C@H]1CN(c2c(F)cc3c(=O)c(C(=O)O)cn(C4C[C@@H]4F)c3c2Cl)CC12CC2 (stereo partly specified),/,/,-13.0%,/,/,/
COc1ccc(C(=O)Nc2cc(C(C)C)c(O)c(S(=O)(=O)c3ccc(Cl)cc3)c2C)cc1,18.5%,-1.5%,1.4%,2.7%,-6.6%,-12.1%
COc1cc2nccc(Oc3ccc(NC(=O)C4(C(=O)Nc5ccc(F)cc5)CC4)cc3)c2cc1OC,/,/,-5.8%,/,/,/
CCOc1ccccc1NC(=O)c1nc(S(=O)(=O)Cc2cccc(C)c2)ncc1Cl,1.68µM*,?,i,15.2%,3.16µM*,?
Cc1ccc2sc(N3CCN(C(=O)CCS(=O)(=O)c4ccc(F)cc4)CC3)nc2c1C,?,-7.1%,-3.6%,-4.9%,?,4.4%
Cc1ccccc1Nc1c2c(nc3nncn13)CCC2,-10.0%,-9.4%,9.6%,-5.5%,8.1%,-19.6%
COc1cccc(CNC(=O)c2cccc(NC(=O)c3nsc4ccccc34)c2)c1,-9.7%,2.8%,-14.8%,-5.6%,?,-17.2%
COc1ccccc1N1CCN(C(CNC(=O)C(=O)NCc2cccnc2)c2cccnc2)CC1 (stereo unspecified),?,-0.9%,23.3%,?,-5.9%,20µM*
Cc1cnc(Nc2cccc(CN3CCOCC3)c2)nc1Nc1cccc(S(=O)(=O)NC(C)(C)C)c1,/,/,-28.4%,/,/,/
CCOc1ccc(CNS(=O)(=O)c2cc(-c3cc(C)no3)ccc2C)cc1OC,-9.0%,2.7%,0.5%,-8.7%,-0.5%,-5.0%
CNC(=O)c1cc(Oc2ccc(NC(=O)Nc3ccc(Cl)c(C(F)(F)F)c3)c(F)c2)ccn1,/,/,-25.9%,/,/,/
Cc1ccc(-n2nc(C(C)(C)C)cc2NC(=O)Nc2ccc(OCCN3CCOCC3)c3ccccc23)cc1,/,/,26.3%,/,/,/
O=C(c1cc2ccc3cccnc3c2[nH]1)N1CCCCC1,-5.7%,3.7%,2.1%,2µM*,-6.9%,0.794µM*
CCN(CC)c1cc(C)c2cc(NC(=O)/C=C/c3cc(OC)c(OC)c(OC)c3)ccc2n1,?,18.5µM*,?,?,?,22.4µM*
COc1ccc2c(Oc3ccc(NC(=O)c4c(C)n(CC(C)(C)O)n(-c5ccccc5)c4=O)cc3F)ccnc2c1,/,/,10.5%,/,/,/
Cc1cc(Nc2cccc(C(F)(F)F)c2)nc2ccc(NC(=O)c3cccc(Cl)c3)cc12,?,?,-1.8%,-17.5%,-19.5%,12.6µM*
SMILES,PMP22 txn prim,pS6 MEF inh,OvCa metastasis,p53null 32C kill,S16 F2sN tox,p53null 39C kill
Cc1ccc(C2=Nc3ccc(Cl)cc3OC2)cc1,/,/,-1.1%,/,/,/
Cc1[nH]n2c(=O)cc(-c3ccc(Cl)cc3)nc2c1-c1ccccc1,8.53µM*,?,0.8%,/,10µM*,/
COc1ccc2cccc(CCNC(C)=O)c2c1,/,/,6.8%,/,/,/
CCCNC(=O)[C@H]1O[C@H]1C(=O)N[C@H](C(=O)N1CCC[C@@H]1C(=O)OC)C(C)CC (stereo partly specified),/,/,-12.0%,/,/,/
Cc1nnc(N2CCC(C(=O)NCCc3ccccc3Cl)CC2)c2nn(-c3ccccc3)c(C)c12,?,-8.3%,?,?,35.5µM*,10µM*
COc1ccc(Cl)cc1NC(=O)C1CCN(c2nnc(C)c3c(C)n(-c4ccccc4)nc23)CC1,?,-0.5%,i,14.8%,-3.8%,-5.5%
CCCOCc1cc(CN2CCN(c3ccccc3OC)CC2)c(O)c2ncccc12,5.77µM*,9.27µM*,i,15.8µM*,10µM*,3.16µM*
Cc1ccc2sc(N(Cc3cccnc3)C(=O)CCS(=O)(=O)c3ccccc3)nc2c1C,?,-4.3%,?,-11.0%,?,4.8%
CCCN(CCC)CC(O)Cn1cc(/C=C/C(=O)c2ccc(OC)cc2)c2ccccc21 (stereo unspecified),?,14.7µM*,?,?,?,?
COc1cc(C(=O)Nc2nc3c(s2)Cc2c(Br)ccc(OC)c2-3)cc(OC)c1OC,?,0.3%,-0.2%,-22.9%,25.1µM*,-25.6%
O=C(CCCn1ccc2cc(S(=O)(=O)N3CCCC3)ccc21)NCc1ccc(Cl)cc1,?,7.36µM*,-23.5%,-6.7%,?,?
CCc1ccccc1NS(=O)(=O)c1ccc(-c2coc(C)n2)cc1,-48.1%,-19.6%,-6.5%,7.08µM*,-26.1%,10.0%
O=S(=O)(c1ccc(Cl)cc1)N1CCC(c2ccncc2)CC1,5.0%,-1.1%,3.7%,-2.0%,11.2%,8.6%

# From PubChem BioAssay
